About 4,200 (1.2%) of roughly 360,000 compounds were called active. What follows is part of a selection rich in actives, with near analogues and random picks from the rest. Unmarked numbers belong to inactive results.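 Rule for the calls: active = mean replicate inhibition at least 60% with every replicate also reaching 60%; inconclusive = only one of the two criteria is met; inactive = mean below 60% and not all replicates reaching 60%.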

This test is described as follows: inhibitors of PAX8-driven TPO luciferase reporter, primary screen, RMG-I cells, single concentration (AID 652154).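 Note: luciferase light reporting Pax8 driven TPO promoter activity; plate controls were median of neutral control wells for no effect and mitoxantrone controls for full effect.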 The conditions noted are these: SteadyGlo, 24 h, at 12.6 µM, stronger effect = higher value. On the technique in general: In a reporter assay the amount or activity of a reporter protein is the signal.
For orientation: inhibition means the change of the read-out against control, counted positive when it falls. Take `Cc1cc(C(=O)Nc2cccc3c2O[C@@H](CN(C)C(=O)Nc2ccc(F)cc2)[C@H](C)CN([C@@H](C)CO)C3=O)n(C)n1`: the inhibition was 7.05%.

Take `CN1C[C@@H]2[C@H](c3ccccc31)[C@H](CO)N2C(=O)Nc1ccc(F)cc1`: the inhibition was -2.1%.

`C[C@@H]1CCCCO[C@@H](CN(C)S(C)(=O)=O)[C@H](C)CN([C@@H](C)CO)C(=O)c2cc(NS(=O)(=O)c3ccc(F)cc3)ccc2O1`: the inhibition was 6.52%.

Take `C/C=C/c1ccc([C@H]2[C@@H](CO)N(C(=O)CN(C)C)C23CN(C(=O)C2CCCC2)C3)cc1`: the inhibition is -21.3%.

In the case of `O=C(Nc1ccccn1)C1CCN(S(=O)(=O)c2ccccc2)CC1`, the inhibition is -150%.

In the case of `CN(C)CCNC(=O)c1cccc(-c2cnc3c(NC=O)cc(-c4cccc(C(F)(F)F)c4)cn23)c1`, the inhibition is 109% (active).

Turning to `C/C=C/c1ccc(C2[C@H]3CNC[C@@H]2N3C(=O)Nc2cc(F)ccc2F)cc1` (some centres not stated), the inhibition was -0.3%.

Consider `COc1ccc(S(=O)(=O)Nc2ccc3c(c2)C(=O)N([C@@H](C)CO)C[C@H](C)[C@H](CN(C)Cc2ccc(C(F)(F)F)cc2)OCCCC[C@@H](C)O3)cc1`, for which the inhibition was 94.8% (active).

Turning to `C[C@@H]1CCCCO[C@@H](CN(C)Cc2ccc(C(=O)O)cc2)[C@@H](C)CN([C@@H](C)CO)C(=O)c2cc(NC(=O)Nc3ccc(C(F)(F)F)cc3)ccc2O1`, the inhibition is -6.61%.

Take `Cn1c(CCN2CCN(c3ccccn3)CC2)nc2cc(NS(=O)(=O)c3ccc(F)cc3)ccc21`: the inhibition was 50.3%.

As to `Cc1noc(/C=C/c2ccco2)c1S(=O)(=O)N1CCC(C(=O)Nc2ccc(Cl)cn2)CC1`, the inhibition was 74.4% (active).

Take `O=C(C1CCOCC1)N1C[C@H]2[C@@H](c3ccccc31)[C@@H](CO)N2Cc1ccccc1F`: the inhibition was -11.6%.

With `COc1cccc(S(=O)(=O)N[C@H]2CC[C@H](CC(=O)NC3CCC3)O[C@H]2CO)c1`, the inhibition is -7.93%.

As for `Cn1c(CC(=O)NNC(=O)c2ccccc2F)nc2ccccc21`, the inhibition is 74.1% (active).

Consider `O=C(CCS(=O)(=O)c1ccccc1)Nc1nc2c(s1)CCCC2`, for which the inhibition is 51.3%.

Regarding `C[C@@H]1CCCCO[C@@H](CN(C)C(=O)CCC(F)(F)F)[C@@H](C)CN([C@H](C)CO)C(=O)c2cc(NC(=O)Nc3ccccc3)ccc2O1`, the inhibition is -44.3%.

In the case of `CCCC(O)(CCC)C(=O)NN(C(=O)CCl)c1cccc(C)c1`, the inhibition was 76.1% (active).

In the case of `C[C@H]1CCCCO[C@H](CN(C)C)[C@@H](C)CN([C@@H](C)CO)C(=O)c2cc(NC(=O)CCCN(C)C)ccc2O1`, the inhibition was -13.7%.

Take `COc1ccc(S(=O)(=O)Nc2ccc3c(c2)C(=O)N([C@@H](C)CO)C[C@H](C)[C@@H](CN(C)S(=O)(=O)c2ccc(C)cc2)OCCCC[C@@H](C)O3)cc1`: the inhibition is 31.9%.

As to `COCC(=O)Nc1ccc2c(c1)C(=O)N(C)C[C@@H](OC)[C@H](C)CN(C(=O)c1cccnc1)[C@H](C)CO2`, the inhibition was -16.5%.

In the case of `CCCCc1c(-c2ccc(Br)cc2)ncn1CCc1ccccc1OC`, the inhibition is 74% (active).

For the molecule `COc1ccccc1NC(=O)N1CC(=O)N2[C@@H](CO)[C@H](c3ccc(C#CC4CC4)cc3)[C@@H]2C1`, the inhibition is -15.3%.

As for `O=C(C[C@@H]1CC[C@@H]2[C@H](COC[C@@H](O)CN2C(=O)c2ccccc2F)O1)N1CCOCC1`, the inhibition was 5.42%.

`C[C@H]1CCCCO[C@@H](CN(C)Cc2ccc3c(c2)OCO3)[C@@H](C)CN([C@@H](C)CO)C(=O)c2cc(NC(=O)Nc3ccc(F)cc3)ccc2O1`: the inhibition is 87.4% (active).

For `C=C1C(=O)OC2C1CCC(C)=CCCC1(C)OC21` (configuration not stated), the inhibition was 108% (active).

Take `COc1ccccc1NC(=O)N1[C@@H]2CNC[C@H]1C2c1ccc(-c2ccccc2C)cc1` (some centres not stated): the inhibition was -13.6%.

Regarding `Cc1ccc(-c2nc3ccc(Cl)cn3c2Cc2ccccc2)cc1`, the inhibition is -103%.

On to `CCOc1ccccc1NC(=O)Cn1nnc(C(=O)NCc2cccs2)c1N`, for which the inhibition was 68.5% (active).

As to `CN1C[C@H](O)COC[C@H]2O[C@H](CC(=O)NC3CCC3)CC[C@@H]21`, the inhibition was -17.3%.

In the case of `COc1ccc2c3c(n(C)c2c1)[C@@H](CO)N(Cc1ccncc1)CC31CN(C(=O)C2CCC2)C1`, the inhibition was 7.29%.

As for `O=C(NC1CCCCC1)N[C@H]1CC[C@H](CCNS(=O)(=O)c2ccc(F)cc2)O[C@H]1CO`, the inhibition is 1.61%.

`O=C(C1CCC1)N1C[C@H]2[C@@H](c3ccccc31)[C@@H](CO)N2C(=O)c1ccccc1F`: the inhibition was 5.48%.

As to `Cc1ccc(COc2ccc(/C=N/NC(=O)CN3CCCCC3)cc2)cc1`, the inhibition was -222%.

In the case of `Cc1ccc(-c2csc(NC(=O)C3=COCCO3)n2)cc1C`, the inhibition was -109%.

In the case of `CCCNC(=O)C[C@H]1CC[C@H]2[C@H](COc3ccc(NC(=O)CC)cc3C(=O)N2C)O1`, the inhibition was -14.6%.

As for `C[C@@H]1CN([C@H](C)CO)S(=O)(=O)c2ccc(/C=C/c3ccccc3)cc2O[C@@H]1CN(C)Cc1ccccc1`, the inhibition is 31%.

With `O=C(C[C@@H]1CC[C@@H]2[C@H](COC[C@H](O)CN2C(=O)Nc2cccc(Cl)c2)O1)NCCCN1CCOCC1`, the inhibition is -32.8%.

Consider `CCCC#Cc1cnc2c(c1)C(=O)N([C@@H](C)CO)C[C@@H](C)[C@@H](CN(C)C(=O)c1ccccc1)O2`, for which the inhibition was 8.32%.

For the molecule `C[C@@H]1CN([C@H](C)CO)C(=O)Cc2cc(NC(=O)CCCN(C)C)ccc2O[C@@H]1CN(C)Cc1ccc(Oc2ccccc2)cc1`, the inhibition was -19.4%.

For `Cc1ccc(-c2csc(NC3OC(=O)c4ccccc43)n2)cc1` (configuration not stated), the inhibition is 92.3% (active).

Take `O=C(CCCCCn1c(=S)[nH]c2cc3c(cc2c1=O)OCO3)N1CCN(c2ccc(F)cc2)CC1`: the inhibition was 3.47%.

As to `Cc1ccc(S(=O)(=O)N(C)C[C@H]2OCCCC[C@@H](C)Oc3ccc(NS(C)(=O)=O)cc3C(=O)N([C@H](C)CO)C[C@@H]2C)cc1`, the inhibition is -9.1%.

The record behind these values is PubChem BioAssay AID652154 (Broad Institute, 2013).
